Records with an inconclusive call do not appear. A call without a number means that no potency is given here. A number with no mark means an inactive call. Calls of active or inactive are those of the source. Unless noted, calls follow the shape of the dose curve; as a rule, active = well fitted curve in the direction sought with a large enough effect; inconclusive = small, poorly fitted or top-dose-only effect, or another doubt; inactive = no such curve, though single readings can be large; an effect the other way counts as inactive or inconclusive.
How the values were obtained:
[1] = biological target: Calcium and integrin-binding protein 1 (Homo sapiens) (UniProt Q99828); test: Primary qHTS for Identification of Calcium Integrin Binding Protein 1 (CIB1) Competitor (AID 1508620); conditions: CIB1-GST / FITC-alphaIIb peptide fluorescence polarization; series mostly up to 114 µM;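 also: GST tagged CIB1 binding a fluorescein labelled alphaIIb integrin peptide tracer; top concentration of the series differs between compounds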
Summary of the method: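 Fluorescence polarization competition: GST-tagged CIB1 (1 uM final) preincubated with compound 15 min at room temperature, then FITC-labelled alphaIIb peptide (100 nM final) added. After 15 min at room temperature, polarization read at Ex 480/Em 540.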

[2] = A High-Content qHTS Against Drug Library for the Identification of Small Molecules that Inhibit DYT1 Early Onset Primary Dystonia-Associated Cell Pathology (AID 1645839; calls by dose curve); conditions: HEK293 Flp-In EGFP-delE TorsinA, punctate imaging, 48 h; series mostly up to 46.1 µM
Summary of the method: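 Flp-In T-REx 293 cells with tetracycline-inducible EGFP-delE hTOR1A (WT EGFP-hTOR1A as reference), 800 cells/well; compound added with tetracycline, 48 h at 37 C. Fixed, permeabilized cells imaged; %pathology (punctate TorsinA) primary, cell count counterscreen.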

[3] = biological target: Cytochrome P450 2D6 (Homo sapiens) (UniProt P10635); test: Cytochrome P450 family 2 subfamily D member 6 (CYP2D6) small molecule antagonists: luciferase biochemical (cell-free) qHTS assay (AID 1645840; active = well fitted curve in the direction sought with a large enough effect in the repeat runs; an effect the other way counts as inactive or inconclusive; also: nearly all actives have a fitted effect of over 55% in size; also: potency is read from the fitted curve at half-maximal effect); conditions: P450-Glo CYP2D6 enzyme, luciferin luminescence, 1 h; series mostly up to 57.4 µM
Summary of the method: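 P450-Glo luminescent screen: recombinant CYP2D6 enzyme–proluciferin substrate mix preincubated with compound 10 min at room temperature, then NADPH regeneration added for 1 h at room temperature. Detection reagent added for 20 min; luciferin light read as relative luminescence units.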

Chain of Calcium and integrin-binding protein 1 (Homo sapiens) (Q99828 whole entry, looked up): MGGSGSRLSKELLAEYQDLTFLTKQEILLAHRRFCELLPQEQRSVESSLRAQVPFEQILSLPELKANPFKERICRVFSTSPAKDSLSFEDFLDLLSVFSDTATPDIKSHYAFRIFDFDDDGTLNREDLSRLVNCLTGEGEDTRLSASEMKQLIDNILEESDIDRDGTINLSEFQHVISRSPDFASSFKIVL
Chain of Cytochrome P450 2D6 (Homo sapiens) (P10635 whole entry, looked up): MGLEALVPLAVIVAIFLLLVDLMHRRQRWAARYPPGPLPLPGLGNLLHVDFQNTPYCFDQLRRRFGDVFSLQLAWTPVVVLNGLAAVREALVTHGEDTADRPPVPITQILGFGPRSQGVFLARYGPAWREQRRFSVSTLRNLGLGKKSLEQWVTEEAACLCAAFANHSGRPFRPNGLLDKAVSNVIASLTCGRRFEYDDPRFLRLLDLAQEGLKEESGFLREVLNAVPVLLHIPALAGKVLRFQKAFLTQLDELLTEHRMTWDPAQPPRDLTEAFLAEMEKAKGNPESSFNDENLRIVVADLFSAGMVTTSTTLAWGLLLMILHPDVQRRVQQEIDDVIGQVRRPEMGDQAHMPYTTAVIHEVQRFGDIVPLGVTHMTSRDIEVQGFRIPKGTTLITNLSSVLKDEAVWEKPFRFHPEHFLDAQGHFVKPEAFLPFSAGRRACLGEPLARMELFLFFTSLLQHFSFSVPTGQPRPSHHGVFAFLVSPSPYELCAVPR

CN1CCC[C@@H]1Cc1c[nH]c2ccc(CCS(=O)(=O)c3ccccc3)cc12
outcome [1]: inactive
Potency [2]: inactive
Potency [3]: 13.8 µM (active)

N[C@@H](CSSC[C@H](N)C(=O)O)C(=O)O
activity change, negative = inhibition [1]: 1.18% [at 1.07 µM]
% pathology change, negative = correction [2]: 10.2% [at 0.369 µM]
activity change, negative = inhibition [3]: -1.65% [at 0.91 µM]

COC(=O)C1=C(C)NC(C)=C(C(=O)OC)C1c1ccccc1[N+](=O)[O-]
outcome [1]: inactive
Potency [2]: inactive

CCCCC/C(C=O)=C\c1ccccc1
outcome [1]: inactive
Potency [2]: inactive
Potency [3]: inactive

O=C(O)CC(O)C(=O)O (stereo not given)
outcome [1]: inactive
Potency [2]: inactive
Potency [3]: inactive

CC1(C)CO[C@@H](CC(=O)O)CN1
outcome [1]: inactive
Potency [2]: inactive
Potency [3]: inactive

CN1CCOC(c2ccccc2)c2ccccc2C1 (stereo not given)
outcome [1]: inactive
Potency [2]: inactive

CCCCN(CCCC)CCCOC(=O)c1ccc(N)cc1
outcome [1]: inactive
Potency [2]: inactive
Potency [3]: 0.0309 µM (active)

CC(=O)Oc1ccc(C2(c3ccc(OC(C)=O)cc3)C(=O)Nc3ccccc32)cc1
outcome [1]: inactive
Potency [2]: inactive
Potency [3]: inactive

— PubChem BioAssay (NCATS)
